PKA-R1A act: activates the PKA-R1A holoenzyme complex; PKA-R1A dissociation, Cy5-IP20 fluorescence polarization; scaled: DMSO 0%, 113 µM cGMP 100%; activation, % at 11.4 µM; actives 0.083% (n = 340,000);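 active means percent activation above the mean of all tested compounds plus 3 SD, cut at about 19% in these data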;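 further: higher means more PKAc released from R1A so a rise in polarization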
PKA-R2B activ: activates the human PKA-R2B holoenzyme complex. actives 0.079% (n = 340,000). AID 504700. PKA-R2B holoenzyme dissociation, Cy5-IP20 fluorescence polarization; R2B truncated from residue 108, S112A mutant; 0% DMSO only, 100% 113 µM cGMP. P22694+P31323. activation, % at 11.4 µM;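 active means activation above a cutoff set at the mean over all compounds plus 3 SD, cut at about 18% in these data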;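 further: higher means more holoenzyme dissociation and a rise in polarization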
Target sequence (P31323 whole entry, looked up, other chains not shown, the tested form may be a part): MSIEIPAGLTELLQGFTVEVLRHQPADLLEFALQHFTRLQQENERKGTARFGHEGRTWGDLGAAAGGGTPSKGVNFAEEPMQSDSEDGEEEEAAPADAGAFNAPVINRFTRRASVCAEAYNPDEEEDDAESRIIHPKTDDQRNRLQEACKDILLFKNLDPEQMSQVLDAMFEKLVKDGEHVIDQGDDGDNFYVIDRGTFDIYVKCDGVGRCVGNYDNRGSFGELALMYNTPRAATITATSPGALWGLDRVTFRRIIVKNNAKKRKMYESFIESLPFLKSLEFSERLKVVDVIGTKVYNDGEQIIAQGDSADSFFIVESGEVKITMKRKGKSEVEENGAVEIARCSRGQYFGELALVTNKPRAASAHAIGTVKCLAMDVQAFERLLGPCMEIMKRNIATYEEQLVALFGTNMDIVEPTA
MsrA inhibitor: bovine MsrA inhibition; purified bovine MsrA, absorbance read-out; inhibition, % at 15.5 µM; actives 0.75% (n = 360,000); AID 651718
bovine MsrA act: bovine methionine sulfoxide reductase A activation; purified bovine MsrA, absorbance read-out; activation, % at 10.6 µM; actives 0.3% (n = 360,000); AID 602163; in the data active means activation above about 7.5%
MsrA inh confirm: confirmation of bovine MsrA inhibitors; AID 651822; inhibition, % at 15.5 µM; shares compounds with MsrA inhibitor; purified bovine MsrA, absorbance read-out; actives 41% (n = 2,300);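 further: coupled to thioredoxin reductase with NADPH and selenocystamine and DMSO as substrate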
Large screens that a line does not name were inactive (follow-up assays come after a bar, where shown). Sampled rows, rich in hits. Any-hit rate of the full collection: about 1.1%. Unless noted, no stated cut-off is given here; in the data, active means inhibition above about 4.5%; inactive means the rest.

COc1cc(/C=N/n2c(C)nc3ccccc3c2=O)ccc1O	MsrA inhibitor 5.4 | MsrA inh confirm inactive
COC(=O)C1=C(C)N(Cc2ccccc2C(F)(F)F)C(=NCc2ccc(OC)cc2)NC1c1cccc(F)c1 (stereo unspecified)	none (no result: PKA-R1A act, PKA-R2B activ, bovine MsrA act)
O=C(Nc1ccc2nc(-c3ccc(Br)o3)[nH]c2c1)c1ccco1	MsrA inhibitor 6.5 | MsrA inh confirm 6.6
O=C(N/N=C/c1ccc2nccnc2c1)c1ccccc1O	none (no result: PKA-R1A act, PKA-R2B activ, bovine MsrA act)
O=c1nc(N/N=C/c2ccccn2)cn[nH]1	MsrA inhibitor 4.7 | MsrA inh confirm inactive
COc1ccc(C=NNC(=O)NN=Cc2ccc(OC)c(OC)c2)cc1OC	none
COc1ccc(C(=O)Nc2ccccc2C(=O)Nc2ccccc2C(=O)O)cc1	none
COc1ccc(/C=N/NC(=O)c2[nH]c3ccc(C)cc3c2-c2ccccc2)c(C(=O)O)c1OC	MsrA inhibitor 6.2 | MsrA inh confirm inactive
COc1ccc(NC(=O)CN(C)C(=O)/C=C/c2cn(-c3ccccc3)nc2-c2ccc(C)cc2)cc1	MsrA inhibitor 4.9 | MsrA inh confirm inactive
COc1ccc(/C=N/Nc2nc(N)cc(Cl)n2)cc1OC	MsrA inhibitor 5.8 | MsrA inh confirm inactive
CN(C)c1ccc(/C=N/NC(=O)c2nonc2N)cc1[N+](=O)[O-]	MsrA inhibitor 4.9 | MsrA inh confirm inactive
Cc1ccccc1-c1n[nH]c(=S)n1/N=C/C=C/c1ccco1	MsrA inhibitor 4.7 | MsrA inh confirm inactive
COC(=O)[C@]12C[C@H](CC(=O)NCc3ccc(C)o3)C(=O)N(Cc3ccccc3)C1=C[C@H](C1CCCC1)O[C@@H]2C	none (no result: PKA-R1A act, PKA-R2B activ, bovine MsrA act)
COc1ccc(C(=O)NCC(=O)N/N=C/C(C)=C/c2ccco2)cc1OC	MsrA inhibitor 6.6 | MsrA inh confirm inactive
Cc1ccc2oc(-c3ccco3)cc(=O)c2c1	MsrA inhibitor 7.7 | MsrA inh confirm 5.4
CCCCCCCCN1C(=O)[C@H](CC(=O)N2CCSCC2)C[C@@]2(C(=O)OC)CC(C)(C)CC=C12	none (no result: PKA-R1A act, PKA-R2B activ, bovine MsrA act)
COc1cc(-c2[nH]ncc2CN2CCCC2c2nonc2C)cc(OC)c1OC (stereo unspecified)	none
COc1ccccc1/C=N/NC(=O)CN(C1=NS(=O)(=O)c2ccccc21)c1ccccc1	MsrA inhibitor 6.1 | MsrA inh confirm inactive
C/C(CC(C)C)=N\Nc1ccc(S(N)(=O)=O)cc1[N+](=O)[O-]	MsrA inhibitor 11 | MsrA inh confirm 5.6
CN(C)c1ccc(/C=C(\NC(=O)c2ccccc2)C(=O)NCCN2CCOCC2)cc1	MsrA inhibitor 5.3 | MsrA inh confirm inactive
COC(=O)c1ccc2nc(-c3ccc(Cl)cc3)c(Cc3ccccc3)n2c1	none (no result: PKA-R1A act, PKA-R2B activ, bovine MsrA act)
C[C@H](c1ccccc1)N1C[C@@H](COCc2ccccc2)Oc2cccc(N3CCCC3)c2S1(=O)=O	none (no result: PKA-R1A act, PKA-R2B activ, bovine MsrA act)
COC(=O)c1cc(=O)nc(NN=C(C)C)s1	none (no result: PKA-R1A act, PKA-R2B activ, bovine MsrA act)
O=S1(=O)CC(N2CCC(c3ccccc3)CC2)CN1Cc1cn(Cc2ccc(C(F)(F)F)cc2)nn1 (stereo unspecified)	none (no result: PKA-R1A act, PKA-R2B activ, bovine MsrA act)
CC1(C)CC(=O)c2sc(NS(=O)(=O)Cc3ccccc3)nc2C1	MsrA inhibitor 5.3 | MsrA inh confirm inactive
COc1ccc(/C=N/NC(=S)Nc2ccccc2)cc1COc1ccc(Br)cc1	none
CCOC(=O)N1CCN(C(=O)C[C@H]2C[C@@]3(C(=O)OC)C(=C[C@H](C(C)(C)C)O[C@@H]3C)N(Cc3ccc4c(c3)OCO4)C2=O)CC1	none (no result: PKA-R1A act, PKA-R2B activ, bovine MsrA act)
Cc1ccc(S(=O)(=O)Nc2nc3c(s2)C(=O)CC(C)(C)C3)cc1	MsrA inhibitor 6.7 | MsrA inh confirm inactive
O=C(O)c1ccc(/C=C/C(=O)c2ccc3c(c2)OCCCO3)cc1	MsrA inhibitor 6.5 | MsrA inh confirm inactive
O=C1N=C(N2C=CC(=C3C=CNC=C3)C=C2)/C(=C/N=NC(=O)c2ccccc2O)S1	MsrA inhibitor 5.8 | MsrA inh confirm 6.6
Nc1[nH]c(C(=O)c2ccccc2)c(-c2ccc3ccccc3c2)c1C(=O)NC1CC1	none (no result: PKA-R1A act, PKA-R2B activ, bovine MsrA act)
N#C/C(=C(\O)c1ccco1)c1ccccn1	MsrA inhibitor 5.1 | MsrA inh confirm inactive
CCOC(=O)c1cnc2c3c(noc13)CCC2	none (no result: PKA-R1A act, PKA-R2B activ, bovine MsrA act)
O=C(N[C@@H](Cc1cccnc1)C(=O)N1CCC[C@H]1C(=O)NCc1ccccc1)c1ccccc1	none (no result: PKA-R1A act, PKA-R2B activ, bovine MsrA act)
CCC/C(=N/NC(=O)c1csc(C)c1C)c1ccc(Cl)s1	none
O=C(c1ccccc1)C12COc3ccccc3C1ON=C2c1ccccc1 (stereo unspecified)	none (no result: PKA-R1A act, PKA-R2B activ, bovine MsrA act)
COc1ccccc1NS(=O)(=O)c1cc(NC(=O)CC(C)(C)C)ccc1N1CCOCC1	none (no result: PKA-R1A act, PKA-R2B activ)
Nc1ccc(Cl)c(-c2nc3ncccc3o2)c1	none
